Hits are enriched below; roughly 7.3% of the tested compounds scored in any of these assays.
NPC1 prom act – NPC1 promoter activation | Huh7 NPC1 promoter luciferase reporter, 24 h | actives 2.4% (n = 320,000) | AID 485313 | Potency, µM (highest dose often 9.22 µM), for the others: at the top dose activation, hits mostly activators; also: % of control where 0% means no effect; nearly all actives have a fitted effect of over 60% in size
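NPC1 promoter–luciferase Huh7 cells; 24 h compound; luminescence.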
ELG1 genotoxic – genotoxicity induction in ELG1-luciferase HEK293T cells | Potency, µM (doses to about 46 µM), for inactives: top-dose activity change, positive = activation, most hits filed as activators | actives 1.3% (n = 330,000) | HEK293T ELG1-luciferase reporter, luminescence, 16 h | AID 504466; also: % of control where 0% means no effect; nearly all actives have a fitted effect of over 60% in size
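Cells (2,000/well) expressing the ELG1-luciferase fusion are dosed by pin tool and kept 16 hr at 37 °C, 5% CO2. Signal comes from ONE-Glo luciferase reagent after 30 min at room temperature.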
FLuc modulator – counter-screen for miR-21 project: firefly luciferase inhibitors or activators; purified FLuc, Km substrates, luminescence inhibition; AID 588342; P08659; Potency, µM (doses to about 57.5 µM), for inactives: at the top dose activity change, negative = inhibition, actives largely listed as inhibitors; actives 6.9% (n = 360,000);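 also: plate controls were vehicle for no effect and reference inhibitor for full effect; nearly all actives have a fitted effect of over 55% in size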
Target sequence (P08659 whole entry, looked up): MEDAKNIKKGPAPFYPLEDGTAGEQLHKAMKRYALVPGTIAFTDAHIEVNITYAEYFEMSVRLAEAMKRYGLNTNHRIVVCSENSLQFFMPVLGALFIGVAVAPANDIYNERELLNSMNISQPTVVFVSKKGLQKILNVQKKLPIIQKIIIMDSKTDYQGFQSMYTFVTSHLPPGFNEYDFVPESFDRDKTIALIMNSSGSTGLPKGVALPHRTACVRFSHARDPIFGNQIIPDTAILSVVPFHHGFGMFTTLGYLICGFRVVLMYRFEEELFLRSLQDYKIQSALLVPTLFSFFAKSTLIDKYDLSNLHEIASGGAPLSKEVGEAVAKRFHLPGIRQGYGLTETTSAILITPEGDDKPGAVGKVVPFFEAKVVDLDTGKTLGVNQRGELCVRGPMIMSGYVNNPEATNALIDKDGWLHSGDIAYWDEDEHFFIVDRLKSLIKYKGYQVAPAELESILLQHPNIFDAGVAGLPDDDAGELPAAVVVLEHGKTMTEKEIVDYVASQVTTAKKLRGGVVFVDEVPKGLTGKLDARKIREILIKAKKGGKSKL
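Purified P. pyralis luciferase, 10 nM final, with Km-level 10 uM D-luciferin and 10 uM ATP in 50 mM Tris acetate pH 7.5, 10 mM Mg acetate, 0.01% Tween-20, 0.05% BSA; 6-point qHTS titration about 60 µM downward; luminescence read.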
Rab9 promoter act – Rab9 promoter activation | Huh7 Rab9 promoter-luciferase reporter, luminescence, 24 h | Potency, µM (titrated, usually from 9.22 µM), for inactives: at the highest dose activation, negative = inhibition, usual class: activators | actives 2.8% (n = 320,000) | AID 485297; also: % of control where 0% means no effect; nearly all actives have a fitted effect of over 60% in size
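Huh7 reporter line, Rab9 promoter upstream of luciferase. Compound exposure 24 h at 37 °C in reduced-serum medium with 10% FBS. Read-out: luminescence.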
Luc counter – counter-screen: inhibitors of Kinase-Glo firefly luciferase; Potency, µM (doses to about 38.3 µM), for inactives: at the top dose activity change, negative = inhibition, usual class: inhibitors; AID 1379; Kinase-Glo luciferase, ATP luminescence, 8 min; actives 0.28% (n = 200,000); also: % is scaled to controls: 0 for no effect and ±100 for the full control effect; nearly all actives have a fitted effect of over 60% in size
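Compound is pinned into ATP-containing buffer (10 uM ATP, imidazole pH 7.2, 7 mM MgCl2). Kinase-Glo luciferase reagent is then added. Light output is recorded following an 8-min room-temperature incubation.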
SMN2 splice up – enhancers of SMN2 splice variant expression; actives 2.8% (n = 210,000); Potency, µM (doses to about 46.1 µM), without a hit: top-dose activity change, positive = activation, hits mostly activators; HEK293 SMN2-luciferase splicing reporter, luminescence, 30-36 h; also: % of control where 0% means no effect; nearly all actives have a fitted effect of over 55% in size
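HEK293 cells carry an SMN2 […]–luciferase reporter in which exon 7 inclusion puts luciferase in frame. Cells were plated 10-12 h before compound addition, then incubated 30-36 h at 37C. ONE-Glo luminescence was read; sodium butyrate at 4.5 mM final served as control.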
An asterisk follows results filed as active; ? = inconclusive; / = not tested or not shown; [ ] = dose if it differs, or a comment. Calls follow the shape of the dose curve; as a rule, active = well fitted curve in the direction sought with a large enough effect; inconclusive = small, poorly fitted or top-dose-only effect, or another doubt; inactive = no such curve, though single readings can be large; an effect the other way counts as inactive or inconclusive. Potency is read from the fitted curve at half-maximal effect.

SMILES	NPC1 prom act	ELG1 genotoxic	FLuc modulator	Rab9 promoter act	Luc counter	SMN2 splice up
C=CCn1c(SCC(=O)O)nnc1-c1ccc(C(C)(C)C)cc1	-4%	-2%	17µM*	5%	1%	-2%
COc1ccccc1CNC(=O)CCCCn1c(=O)c2ccccc2n(CC(=O)Nc2c(C)cc(C)cc2C)c1=O	/	/	3%	/	/	7%
CC(C)C(=O)Nc1sc2c(c1C#N)CCCCC2	21%	9%	?	17%	-1%	12%
CCOc1cccc2cc(-c3nc(-c4ccc(Cl)cc4)c(C)s3)c(=O)oc12	/	/	-1%	/	/	/
Oc1c(C=Nc2ccccc2)sc2ccccc12	-4%	2%	3%	-4%	2%	/
CC(=O)n1nc(-c2ccc(C)cc2)nc1NCc1ccco1	2.5µM*	?	1%	3.5µM*	-1%	?
COC(=O)c1sc(NC(=O)c2ccc(C)o2)nc1C	?	?	5.4µM*	2.8µM*	6.3µM*	1.6µM*
C/C(=N\NC(=O)c1cc2ccccc2cc1O)c1cccs1	0.56µM*	?	3.8µM*	0.63µM*	/	/
Cc1cccc(/N=C/c2c(O)c3ccccc3oc2=O)n1	-1%	7%	5.4µM*	2%	?	37%
O=C1NN(c2cccc(Br)c2)C(=O)/C1=C/c1cccs1	-1%	-1%	9.5µM*	5%	/	/
CC(=O)N1CCc2cc(Br)cc(S(=O)(=O)N3CCC(C(=O)Nc4cccc(C)c4C)CC3)c21	/	/	2%	/	/	-6%
CN(C)c1ccc(/C=N\NC(=S)SCN2C(=O)C3CCC(C)(C2=O)C3(C)C)cc1 (stereo unspecified)	4%	1%	8.5µM*	10%	2%	-8%
O=C(OCc1nc2ccccc2s1)c1cccs1	/	/	2.7µM*	/	-5%	?
NC(=S)NNC(N)=S	/	/	/	/	/	14%
Cc1cc(C(=O)Nc2nnc(C3CCCCC3)s2)no1	/	/	?	/	-3%	4%
CCOc1cccc(/C=N/N=C/c2cccc(OCC)c2O)c1O	14%	3%	-11%	12%	/	/
CCc1ccccc1NC(=O)CSc1nnc(COc2ccccc2Cl)o1	/	/	17µM*	/	/	-10%
O=C(Cn1c(-c2cccs2)cc2ccccc21)N1CCN(c2ccc(F)cc2)CC1	/	/	4%	/	/	/
COc1ccc(-c2nnc(-c3ccc(N)cc3)o2)cc1	?	7.3µM*	3.4µM*	?	-4%	13µM*
Cc1nc(-c2ccc(NC(=O)CC(C)C)cc2)cs1	2.8µM*	?	7.6µM*	3.2µM*	-11%	11µM*
Nc1nnc(-c2ccc(Cl)cc2)s1	19%	?	?	11%	-1%	-15%
CC1CCN(S(=O)(=O)c2cc(C(=O)NCCc3ccccc3)n(C)c2)CC1	/	/	2%	/	/	/
Cc1ccc(S(=O)(=O)Nc2cc3c(cc2NCc2ccccc2)n(C)c(=O)n3C)cc1	/	/	?	/	/	14µM*
Cc1ccc(CNC(=O)CSc2nc3ccsc3c(=O)n2-c2ccc(Br)cc2)cc1	/	/	-5%	/	/	/
COC(=O)c1cc(NC(=O)c2ccc3c(c2)N(Cc2cccc(Cl)c2)C(=O)c2ccccc2S3=O)cc(C(=O)OC)c1 (stereo unspecified)	/	/	0%	/	/	/
COc1ccc(S(=O)(=O)NCCS(=O)(=O)N2CCN(c3ccccc3F)CC2)cc1	/	/	-15%	/	/	/
CC1CCN(C(=O)c2cc(-c3ccco3)on2)CC1	1.8µM*	16µM*	13µM*	2.8µM*	/	/
COc1ccc(C(=O)Nc2cccc(OCc3cc(=O)n4c5c(sc4n3)CCCC5)c2)cc1OC	/	/	2.4µM*	/	/	-2%

Source: PubChem BioAssay
